According to paper PMC4336329 (PLoS ONE, 2015):
The campaign covered roughly 310,000 compounds. About 14,000 (4.5%) showed an effect of 50% or more. Effects have a minus sign here. This excerpt belongs to a sample that is enriched for strong results.

target: human ether-à-go-go-related gene (hERG) potassium channel (human, UniProt Q12809); assay: primary screen, population patch clamp on CHO cells stably expressing hERG; higher = less effect of the substance
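Note: peak tail current of the secondary pulse compared with the same well before compound.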

Sequence of human ether-à-go-go-related gene (hERG) potassium channel (Q12809 whole entry, looked up): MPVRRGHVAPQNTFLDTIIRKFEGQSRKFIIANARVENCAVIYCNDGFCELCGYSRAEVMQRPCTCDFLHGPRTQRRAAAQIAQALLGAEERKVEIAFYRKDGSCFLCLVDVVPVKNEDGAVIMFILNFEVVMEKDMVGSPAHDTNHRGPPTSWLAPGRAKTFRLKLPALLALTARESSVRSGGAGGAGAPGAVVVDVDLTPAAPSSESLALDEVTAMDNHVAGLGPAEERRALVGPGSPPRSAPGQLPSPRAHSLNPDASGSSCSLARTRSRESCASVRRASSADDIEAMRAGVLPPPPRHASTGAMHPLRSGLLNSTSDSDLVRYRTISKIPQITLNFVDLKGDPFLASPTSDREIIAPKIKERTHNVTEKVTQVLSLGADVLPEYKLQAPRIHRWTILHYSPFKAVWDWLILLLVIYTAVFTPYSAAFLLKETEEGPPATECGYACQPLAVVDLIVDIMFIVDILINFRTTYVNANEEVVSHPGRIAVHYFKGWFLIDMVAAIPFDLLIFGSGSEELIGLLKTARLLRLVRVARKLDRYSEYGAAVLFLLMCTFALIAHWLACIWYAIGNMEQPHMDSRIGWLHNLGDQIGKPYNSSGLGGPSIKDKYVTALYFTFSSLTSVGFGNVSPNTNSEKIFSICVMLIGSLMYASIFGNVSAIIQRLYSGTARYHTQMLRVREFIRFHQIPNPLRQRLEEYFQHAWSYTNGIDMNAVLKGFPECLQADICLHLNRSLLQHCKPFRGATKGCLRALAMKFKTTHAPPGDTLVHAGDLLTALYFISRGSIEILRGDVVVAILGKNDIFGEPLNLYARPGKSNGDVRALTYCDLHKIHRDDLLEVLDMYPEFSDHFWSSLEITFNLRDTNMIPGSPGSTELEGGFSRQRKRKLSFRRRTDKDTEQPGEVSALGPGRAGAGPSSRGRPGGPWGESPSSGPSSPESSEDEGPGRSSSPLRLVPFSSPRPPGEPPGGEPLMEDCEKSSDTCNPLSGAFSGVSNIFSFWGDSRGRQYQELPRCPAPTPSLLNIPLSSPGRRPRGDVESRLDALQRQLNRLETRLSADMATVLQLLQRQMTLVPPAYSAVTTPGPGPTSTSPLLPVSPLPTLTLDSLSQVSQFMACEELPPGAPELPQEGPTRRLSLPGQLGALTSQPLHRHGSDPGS

| SMILES | hERG current change (%, negative = inhibition) at 10uM [%] |
| --- | --- |
| COc1ccc(CCNC(=O)C2CCCN2C(=O)Nc2ccc(F)cc2)cc1OC (stereo not shown) | 16.5 |
| CC(NC(=O)CN(C)S(=O)(=O)c1ccc(F)cc1)C1CC2CCC1C2 (stereo not shown) | -2.34 |
| CCOC(=O)CSc1nc2cc(C(=O)OC)ccc2c(=O)n1CCN1CCOCC1 | -38.4 |
| CN1CCc2nc(NC(=O)COc3ccc(C#N)cc3)sc2C1 | -7.85 |
| C=CCN(c1ccccc1)S(=O)(=O)c1cccc(C(=O)NNC(=O)c2ccncc2)c1 | -7.43 |
| OCC1(Cc2ccc(F)cc2F)CCCN(CCCc2ccccc2)C1 (stereo not shown) | -82.9 |
| CC(=O)c1ccc(NC(=S)NNC(=O)c2ccccc2[N+](=O)[O-])cc1 | 20 |
| O=C(Nc1ccc(-c2csc(Nc3cccc(C(F)(F)F)c3)n2)cc1)c1cccc(C(F)(F)F)c1 | 9.98 |
| COc1ccccc1N1CCN(C(=O)CCSCc2ccccc2F)CC1 | 4.41 |
| CCCNC(=O)NC(=O)COC(=O)c1cccc(NS(=O)(=O)c2ccc(F)c(F)c2)c1 | -12 |
| CCc1nnc(NC(=O)c2cc(S(=O)(=O)N(CC)CC)ccc2Cl)s1 | -7.31 |
| CCn1cc(CN2CCCC(CO)(Cc3cccc(Cl)c3)C2)cn1 (stereo not shown) | -10.8 |
| CCNC(=O)CC1C(=O)N(c2ccc(C)cc2)C(=O)N1CCC(C)C (stereo not shown) | -2.19 |
| Cn1cc(-c2ccccc2C(=O)O)c(=O)c2cc(Cl)ccc21 | 20.9 |
| Cc1ccc(-c2nn(C)c(=O)c3ccccc23)cc1S(=O)(=O)NCCN(C)C | 4.35 |
| CCc1cc(=O)oc2cc(C)cc(OCC(=O)NCc3ccncc3)c12 | -54.8 |
| Cc1nc2cc(NS(=O)(=O)c3ccccc3)ccc2n1C | 9.21 |
| OCC1(Cc2ccc(F)cc2F)CCCN(Cc2ccc(Cl)cc2)C1 (stereo not shown) | -74.6 |
| O=C(CCc1nc2sc3c(c2c(=O)[nH]1)CCCC3)Nc1ccccc1Cl | 7.93 |
| O=S(=O)(NCCN1CCCC1)c1ccc(Br)cc1 | -8.08 |
| COc1ccc(C)cc1NC(=O)C(Sc1nnc(Nc2cc(C)ccc2OC)s1)c1ccccc1 (stereo not shown) | 0.631 |
| Cc1nn(-c2cccc(Cl)c2)c2nc(-c3ccncc3)cc(C(=O)N3CCOCC3)c12 | -62.3 |

| SMILES | hERG current change (%, negative = inhibition) at 10uM [%] |
| --- | --- |
| COc1ccc2c(c1)CCCN2C(N)=O | 17.4 |
| COc1ccc(NC(=O)C2CCCO2)cc1 (stereo not shown) | -0.956 |
| CCCn1c(SCC(=O)Nc2sc(C)c(C)c2C#N)nnc1C(C)C | -9.76 |
| CN(C)c1ccc(Nc2ncnc3ccc(Br)cc23)cc1 | 20.4 |
| COc1cc(C(=O)Nc2nc3ccccc3[nH]2)ccc1OC(F)F | 18 |
| Fc1ccc(Cn2nnnc2C(c2cccs2)N2CCCCCC2)cc1 (stereo not shown) | -11.2 |
| CC(C)(C)c1ccc(Cn2nnc3c(=O)[nH]c(C4CCN(C(=O)Cc5cccs5)CC4)nc32)cc1 | -4.81 |
| O=C(Nc1nnc(-c2ccccc2)o1)c1cc(-c2cccs2)nc2ccccc12 | 2.29 |
| Cc1sc(-c2ccncc2)nc1OC(=O)c1cc(Cl)cc(Cl)c1 | 10.2 |
| COc1ccc(CNC(=O)CN(Cc2ccco2)C(=O)CNS(=O)(=O)c2ccc(C)cc2)cc1 | -73 |
| COc1ccc(OC)c(CNc2ccc(F)c(Cl)c2)c1 | 2.7 |
| C/C=C(/C)C(=O)O[C@H]1[C@@H](O)c2c(ccc3ccc(=O)oc23)OC1(C)C | 3.92 |
| Cn1c(=O)[nH]c(=O)c2c1nc(NCCCO)n2CCCc1ccccc1 | -5.36 |
| CCCCCC1CC(CC(=O)Nc2ccc([N+](=O)[O-])cc2)OC1=O (stereo not shown) | -53.1 |
| COc1ccc(C2/C=C\CN(S(=O)(=O)/C=C/c3ccccc3)[C@H](Cc3ccccc3)C(=O)N2Cc2ccc(F)cc2)cc1 (stereo partly shown) | 8.05 |
| CCOC(=O)C1(CC2CCCCO2)CCN(Cc2c(C)cc(C)cc2-n2cccn2)CC1 (stereo not shown) | -77.8 |
| Clc1ccc(CSc2nnc(-c3ccccn3)n2Cc2ccco2)c(Cl)c1 | -5.15 |
| O=C(CO/N=C/c1c(Cl)cccc1Cl)NNC(=O)c1ccc(Cl)cc1 | 8.46 |
| COc1ccc(Nc2cc(C)nc3nc(C)nn23)cc1Cl | -55.5 |
| CSc1ncc(Cl)c(C(=O)Nc2cc(C)ccc2C)n1 | 16.1 |
| COc1ccc(OC)c(C(=O)c2coc3ccc(O)c(CN4CCOCC4)c23)c1 | -39.7 |
| COc1ccc(CNC(=O)CN2CCC(n3nnc4cc(F)ccc43)CC2)cc1 | -68 |

| SMILES | hERG current change (%, negative = inhibition) at 10uM [%] |
| --- | --- |
| O=C(CCc1ccccc1)Nc1cc(NC(=O)CCc2ccccc2)cc(C(=O)O)c1 | -22 |
| O=C(NCCc1ccc(C(F)(F)F)cc1)C1CCC(=O)N(CCc2cccc(F)c2)C1 (stereo not shown) | -51.4 |
| O=C1CC(N2CCN(c3ccc(F)cc3)CC2)C(=O)N1Cc1cccs1 (stereo not shown) | -42.5 |
| CCCCn1c(Nc2ccccc2)nc2ccccc21 | 24.7 |
| Cc1cc(C)n2nc(-c3sccc3-n3c(C)ccc3C)cc2n1 | 17.3 |
| CCCCN(CC)C(=O)c1n[nH]c(=O)c2ccccc12 | 2.92 |
| O=C(Cn1ccccc1=O)Nc1ccc(Cl)c(S(=O)(=O)N2CCCCC2)c1 | -79.4 |
| O=C(c1cccc(Br)c1)N1CCN(C2=NS(=O)(=O)c3ccccc32)CC1 | -65.8 |
| O=C(Nc1cccc(Cl)c1N1CCCC1)c1ccco1 | 6.11 |
| Cc1nn(CC(=O)N2CCN(S(=O)(=O)c3ccccc3)CC2)c(C)c1[N+](=O)[O-] | -10 |
| Fc1ccc(CN2CC[C@H]3C=CCc4cccc(c43)C2)cc1 | -30.2 |
| CN(CC(=O)Nc1ccc(F)cc1)C(=O)c1cc([N+](=O)[O-])ccc1N1CCOCC1 | -24.9 |
| Cc1ccc(Cn2nc(C)c(NC(=O)CCCn3nc(C)c([N+](=O)[O-])c3C)c2C)cc1 | -10.9 |
| CC(=NCCN1CCN(C(C)=C2C(=O)c3ccccc3C2=O)CC1)C1=C(O)CC(C)(C)CC1=O | -50.5 |
| CCOC(=O)c1c(CSc2ccccc2)n(C)c2cc(Br)c(OCC(O)CNC(CO)(CO)CO)cc12 (stereo not shown) | 2.71 |
| O=C(CN1CCOCC1)Nc1ncc(Cc2cccc(Cl)c2)s1 | -43 |
| CC(=O)c1cccc(NC(=O)c2ccc3ccccc3c2)c1 | 6.07 |
| O=C(CCCNS(=O)(=O)c1cccc2nsnc12)NCc1ccc(Cl)cc1 | -37.9 |
| C=CCc1ccc(OCCOc2cccc3ccc(C)nc23)c(OC)c1.O=C(O)C(=O)O | -6.6 |
| O=C(CCCc1nc(-c2ccc(Cl)cc2)no1)NC1CCCC1 | -1.19 |
